# Assay outcomes as filed in PubChem BioAssay.
# aSyn UTR act – Activators via SNCA 5'UTR binding, MLPCN | alpha-synuclein 5'UTR reporter, activators screen | activity score, % (tested at 7.5 µM), hits read low | hit rate 7.1% among 300,000; in the data active = activity score below about -60%
# * marks the source's active call; other numbers are inactive results. These entries were drawn from the full list.
SMILES,aSyn UTR act
O=[N+]([O-])c1ccc(O)c(/C=N/Nc2ccccn2)c1,95
CC1CCN(c2ccc(C(=O)NCCc3ccccc3)cn2)CC1,-105*
CN1C(=O)S/C(=C\c2ccc(-n3cncn3)cc2)C1=O,-93*
Cc1occc1C(=O)N/N=C/c1ccc2c(c1)OCO2,-67*
Cc1c(CCC(=O)O)c(=O)oc2cc3oc4c(c3cc12)CCCC4,68
O=C(Nc1ccc2ccccc2n1)C1CCCCC1,-144*
CCOC(=O)c1csc(NC(=O)c2ccc3c(c2)OCCO3)n1,-79*
CC(C)CCN1C(=O)c2cccc3c(N)ccc(c23)C1=O,61
Cn1c(=N)n(CC(=O)c2ccc(Cl)c(Cl)c2)c2ccccc21,81
Cc1ccc(NC(=S)Nc2cccc3ccccc23)cc1F,-86*
c1csc(-c2nc3ccccc3s2)c1,-148*
Cc1nc(C)c(-c2csc(Nc3ccccn3)n2)s1,-85*
CS(=O)(=O)Nc1ccc(C(=O)Nc2ccc3ccccc3c2)cc1,-214*
COc1ccc(C(=O)C[n+]2cn(C(F)F)c3ccccc32)c(F)c1,-117*
CCc1ccc2oc(-c3cc(N=Cc4cccc(OC)c4O)ccc3O)nc2c1,-146*
N#C/C(=N\Nc1ccccc1)C(=N)N1CCCCCC1,-171*
COC(=O)c1ccc2[nH]c3c(c2c1)CC(C)CC3 (stereo unspecified),-96*
COc1ccccc1OCc1cc(C(=O)N2CC3C[C@@H]4CC2C[C@H](C3)C4)no1,-120*
COc1cc2c(cc1NC(=O)c1cccnc1)oc1ccccc12,-155*
CCc1ccc(NC(=O)Nc2ccc3c(c2)CCC3)cc1,-125*
CCOC(=O)C1=C(C)NC2=C(C(=O)c3ccccc32)C1c1ccc([N+](=O)[O-])o1 (stereo unspecified),-63*
Cc1c(Cl)c([N+](=O)[O-])nn1CCCC(=O)NCCc1ccccc1,-64*
Oc1ccc(/C=N/Nc2cccc3cccnc23)c(O)c1,-405*
O=C(O)c1ccc(-c2nc(-c3ccccc3Cl)cs2)cc1,-118*
O=C(O)c1ccc(/C=N\Nc2ccccn2)cc1,-79*
SMILES,aSyn UTR act
Cc1sc(NC(=O)Nc2ccccc2)c(C(N)=O)c1C,-161*
Cc1cs/c(=N\N=C\c2cccc([N+](=O)[O-])c2)n1Cc1ccco1,-97*
C/C(=N\NC(=O)c1ccco1)c1ccc(-c2ccccc2)cc1,-126*
COc1ccc(NC(=O)c2ccc3ccccc3c2)cc1,-92*
CN(C)CCN(C(=O)c1ccc2c(c1)OCCO2)c1nc2ccc(Cl)cc2s1,-159*
CN(C)c1ccc(/C=N/NC(=S)NCc2ccccc2)cc1,-85*
Clc1ccc(Nc2nc(-c3cccnc3)cs2)cc1,-146*
Cc1ccc(-c2c(C)sc(=NC(=O)c3ccco3)n2C)cc1,-123*
CN(C)CCN(C(=O)/C=C/c1cccs1)c1nc2c(F)cc(F)cc2s1,96
O=C(Nc1ccccc1F)Nc1ccccc1F,-239*
Cc1ccc(NC(=O)c2[nH]cnc2C(=O)NN)cc1,-65*
Cc1ccc(-c2nnc(Cc3ccc(Cl)cc3)o2)cc1,-85*
Cc1ccc(-c2cc(C(=O)NCc3ccco3)c3ccccc3n2)s1,-65*
CC(C)N=C1NN=C(c2ccc(Cl)c(Cl)c2)CS1,-228*
Brc1ccc(/C=N/Nc2ccc3ccccc3n2)cc1,-187*
Cc1snc2sc(C(=O)c3ccc(F)cc3)c(N)c12,-96*
Cc1cc(C)c(-c2nc3ccccc3s2)[nH]1,-190*
CCCCCCCCCCOC(=O)Cn1c(COc2ccc(Cl)cc2)[n+](C)c2ccccc21,83
CCOc1ccc(Nc2nc3ccccc3n3nnnc23)cc1,-82*
CCOc1cccc(-c2c(C(=O)N/N=C(\C)c3ccccn3)nnn2-c2nonc2N)c1,90
CCCC(=O)Nc1nc(-c2ccc(OC)cc2)cs1,-123*
O=C(NCc1cccnc1)/C(=C\c1ccc(-c2ccc(Br)cc2)o1)S(=O)(=O)c1ccccc1,-138*
C/C(=N/NC(=O)c1ccc(C)s1)c1cccc(NC(=O)COc2ccc(Cl)cc2C)c1,-73*
CSc1ccccc1NC(=O)C(=O)c1c[nH]c2ccccc12,-146*
O=C(/C=C/c1ccc2c(c1)OCO2)N1CCCCC1,-132*
SMILES,aSyn UTR act
CNc1c(N)c(=O)oc2ccccc12,-74*
O=C1c2ccccc2NC(c2ccc(O)cc2)N1/N=C/c1ccc(O)cc1 (stereo unspecified),-122*
CC1(C)CCCN(Cc2c(O)ccc3c(=O)c(-c4nc5ccccc5s4)c(N)oc23)C1,-125*
COc1cccc(-c2cn3nc4c(nc3n2)CCCC4)c1,104
O=C(Nc1cc(-c2ccccc2)[nH]n1)c1ccccc1F,-207*
COc1ccccc1CCC(=O)Nc1nc2ccccc2[nH]1,-223*
CC(=O)C1=C(O)C(=O)N(c2ccc(Br)cn2)C1c1ccc(Br)cc1 (stereo unspecified),-101*
O=C(CC(Nc1ccccc1)C(=O)O)c1ccccc1 (stereo unspecified),-124*
Cc1ccc2nc(SCc3nc4ccccc4c(=O)[nH]3)[nH]c2c1,-140*
Cc1csc(NC(=O)Cc2ccc(Cl)cc2)n1,-81*
NC(=S)N/N=C/c1cccc(O)c1O,-94*
